# mIDH1 inhibitor – human IDH1 R132H inhibition | 0.093% of 390,000 active | O75874 | IDH1-R132H enzyme, NADPH consumption, diaphorase/resazurin fluorescence | Potency, µM (series often up to 76.6 µM), inactives show at the top dose activity change, negative = inhibition, actives largely listed as inhibitors; further: on the % scale 0 is the no-effect control and ±100 the full control effect; nearly all actives have a fitted effect of over 65% in size
# Target sequence (O75874 whole entry R132H, stated change not applied): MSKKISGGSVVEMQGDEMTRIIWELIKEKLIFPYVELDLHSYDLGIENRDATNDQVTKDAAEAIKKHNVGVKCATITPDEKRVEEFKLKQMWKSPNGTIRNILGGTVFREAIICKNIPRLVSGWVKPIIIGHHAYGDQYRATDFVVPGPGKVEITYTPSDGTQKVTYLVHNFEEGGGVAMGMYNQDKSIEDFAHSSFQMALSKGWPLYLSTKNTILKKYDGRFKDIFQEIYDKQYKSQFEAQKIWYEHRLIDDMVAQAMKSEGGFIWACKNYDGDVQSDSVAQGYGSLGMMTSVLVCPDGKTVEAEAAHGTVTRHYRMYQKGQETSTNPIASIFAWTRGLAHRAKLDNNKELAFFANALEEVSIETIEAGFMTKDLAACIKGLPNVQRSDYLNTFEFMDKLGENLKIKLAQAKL
#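 IDH1-R132H (0.5 ug/mL dispensed) in pH 7.5 Tris buffer was preincubated 30 min with compound, then given a substrate mix of 0.016 mM NADPH and 2 mM alpha-KG for 80 min at room temperature; remaining NADPH was read by diaphorase/resazurin fluorescence.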
# Nrf2 activator – activators of Nrf2 (ARE) signaling | AREc32 ARE-luciferase reporter (MCF7-derived line), luminescence, 24 h | Potency, µM (top dose mostly 46.1 µM), for the others: at the highest dose activation, hits mostly activators | 0.31% of 410,000 active; further: % of control where 0% means no effect; nearly all actives have a fitted effect of over 65% in size
#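 Each well held 1000 AREc32 cells, which were incubated with compound for 24 hr at 37 deg C after overnight attachment, and ARE reporter activity was quantified by firefly luciferase luminescence.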
# A549 tox – A549 cytotoxicity, counter-screen for Nrf2 inhibitors; A549 ARE-Fluc cells, CellTiter-Fluor viability, 18-24 h; Potency, µM (doses to about 46 µM), without a hit: at the top dose activity change, negative = cytotoxicity, most hits filed as inhibitors; 0.16% of 390,000 active; AID 504648; further: on the % scale 0 is the no-effect control and ±100 the full control effect
#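 A549 ARE-Fluc cells in 5% FBS OPTI-MEM, 5000 cells/well, rested 2 h then exposed to compounds in concentration-response for 18-24 h at 37 °C. Viability by CellTiter-Fluor fluorescence (Ex 405/Em 525) after 30 min; luciferase luminescence (BugLite, 15 min, RT) read afterwards.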
# ELG1 DNA repair – ELG1-dependent DNA repair inhibition; HEK293T ELG1-luciferase reporter, luminescence, 16 h; DNA damage induced by 5-fluorouridine; Potency, µM (top dose mostly 46.1 µM), for the others: top-dose activity change, negative = inhibition, most hits filed as inhibitors; AID 504467; 2.3% of 330,000 active; further: on the % scale 0 is the no-effect control and ±100 the full control effect; nearly all actives have a fitted effect of over 55% in size
#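 Quantitative HTS, concentration-response format. 2,000 cells/well co-treated with 5-fluorouridine and compound, 16 hr in 5% CO2 at 37 °C; ONE-Glo luminescence read after 30 min.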
# Nrf2 inh – blocks Nrf2 signaling; A549 ARE-Fluc reporter, luciferase luminescence, 18-24 h; Potency, µM (series often up to 46 µM), inactives show at the highest dose activity change, negative = inhibition, actives largely listed as inhibitors; 2.1% of 360,000 active; further: on the % scale 0 is the no-effect control and ±100 the full control effect; nearly all actives have a fitted effect of over 60% in size
#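 Concentration-response testing used A549 ARE_Fluc cells at 5000 cells/well. Following an 18-24 h compound incubation, viability was read by fluorescence (Ex 405/Em 525) and luciferase output by luminescence.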
# * = called active by the depositor; u = inconclusive; x = no result shown. Rows were chosen to be rich in hits. Some 3.8% of all compounds tested hit in one or more screens of this group. The call rests on the fitted dose curve; in most records, active means well fitted curve in the direction sought with a large enough effect; inconclusive means small, poorly fitted or top-dose-only effect, or another doubt; inactive means no such curve, though single readings can be large; an effect the other way counts as inactive or inconclusive. Potency means the concentration at half of the fitted maximal effect.
SMILES,mIDH1 inhibitor,Nrf2 activator,A549 tox,ELG1 DNA repair,Nrf2 inh
Cc1cc(NC(=O)CC#N)n(-c2nc3ccccc3[nH]2)n1,-5%,11%,6%,12µM*,1%
CC(C)(C)OC(=O)N1CCC(c2nnc(SCc3ccccc3F)o2)CC1,0%,0%,u,x,21µM*
CC(C)(C)c1ccc(Oc2ccc(N)cn2)cc1,0%,-1%,-4%,10%,18µM*
COc1ccc(Cl)cc1NC(=O)c1sc2nc(C)nc(N3CCOCC3)c2c1C,5%,0%,-19%,2%,21µM*
COc1ccc(OC)c(-c2nc3c(C#N)c[nH]n3c2NC2CCCCC2)c1,0%,6%,-2%,x,-27%
CCN(C(=O)C1CCN(c2nc(-c3ccc(OC)cc3)no2)CC1)c1ccc(OC)cc1,7%,1%,-9%,3%,13µM*
CC(C)Cc1nnc(NC(=O)c2ccc3c(=O)n4c(nc3c2)CCC4)s1,6%,2%,19%,-5%,4%
CCOc1ccccc1OCC(=O)Nc1cccc(S(=O)(=O)N2CCCCCC2)c1,4%,4%,3%,u,4%
NS(=O)(=O)c1ccc(N2N=C(c3ccccc3)CC2c2ccccc2Cl)cc1 (stereo not given),-28%,1%,u,7%,21µM*
Cc1ccc(-c2csc(NC(=O)CCNC(=O)c3ccccc3Cl)n2)cc1,2%,7%,-6%,u,23µM*
O=S1(=O)N=C(Oc2ccccc2Br)c2ccccc21,x,x,1%,x,-1%
COC(=O)c1cc2sccc2n1Cc1ccc(F)cc1,20%,3%,2%,x,x
N#C/C(=N\Nc1ccc(Cl)cc1)C(N)=S,-1%,9%,u,9.2µM*,u
CN(CC(=O)Nc1ccc(F)cc1)C(=O)CN1C(=O)NC2(CCCC2)C1=O,8%,0%,-1%,14%,4%
CCOC(=O)c1c(C)nc2sc3c(=O)n(-c4ccc(C(C)=O)cc4)nnc3c2c1-c1ccc(OC)cc1,-3%,0%,-20%,u,15µM*
CCOC(=O)N/N=C/c1c(C)nn(-c2cccc(C(F)(F)F)c2)c1Cl,0%,3%,-10%,18µM*,u
COCCN(CC(=O)Nc1cccc(C)c1C)C(=O)c1cc(-c2cccs2)nn1-c1ccccc1,-7%,-1%,-15%,13µM*,u
COc1ccc(OC)c(S(=O)(=O)N/N=C\c2ccc3c(c2)OCO3)c1,-19%,0%,3%,u,u
Cc1ccc(S(=O)(=O)N2CCN(S(=O)(=O)N3CCCCC3)CC2)c(C)c1,-3%,0%,-2%,16µM*,u
COc1ccc(CC(=O)Nc2oc(-c3ccccc3)c(-c3ccccc3)c2C#N)cc1OC,7%,1%,-5%,23µM*,u
Cc1nnc(SCC(=O)N/N=C/c2cn(-c3ccccc3)nc2-c2ccccc2)n1-c1ccccc1,-3%,2%,-29%,u,16µM*
COc1ccccc1CCNC(=O)Cc1c(C)c2c(O)cc(C)cc2oc1=O,-4%,0%,6%,x,14%
CCOC(=O)c1c(Nc2cc(C)cc(C)c2)nnc(-c2ccccc2)c1-c1ccccc1,6%,1%,-5%,x,-1%
O=C(N/N=C/C(Cl)=C/c1ccccc1)c1cnccn1,6%,11µM*,-3%,u,u
COC(=O)c1ccccc1NC(=O)C1CCCN(C(=O)c2cnn(-c3ccc(F)cc3)c2-n2cccc2)C1 (stereo not given),0%,0%,-6%,x,-3%
SMILES,mIDH1 inhibitor,Nrf2 activator,A549 tox,ELG1 DNA repair,Nrf2 inh
Cc1cc(C)c2c(=O)cc(C(=O)Nc3ccccc3C(F)(F)F)oc2c1,18%,23%,-1%,x,-10%
O=C(c1cccc2ccccc12)N1CCN(S(=O)(=O)c2ccccc2)CC1,x,x,6%,x,-2%
CC(=O)N1c2ccc(S(=O)(=O)N3CCCC(C(=O)N4CCC(C)CC4)C3)cc2CC1C (stereo not given),-3%,1%,-14%,-8%,21µM*
CC(=O)Nc1cccc(OC2=NS(=O)(=O)c3ccccc32)c1,x,x,13%,x,u
CC(=O)c1sc(-c2ccc(F)cc2)cc1NS(=O)(=O)c1ccc(C)cc1,4%,0%,-12%,18µM*,1%
O=C(c1ccco1)N1CCN(c2ncnc3scc(-c4ccccc4)c23)CC1,4%,0%,-3%,u,u
COc1ccc2cc3c(N)nn(C(=O)Cc4c[nH]c5ccccc45)c3nc2c1,-1%,-4%,-2%,1.5µM*,16µM*
COc1ccccc1/C=C1\Cc2ccccc2C1=O,17%,-1%,1%,u,-2%
COc1ccc(CCNC(=O)c2ccc(CS(=O)(=O)c3ccc(Cl)cc3)o2)cc1OC,9%,0%,-19%,u,u
CC(=O)n1cc([C@H]2C=C(C(=O)N3CCN(Cc4ccccc4)CC3)O[C@@H](OCCCCO)C2)c2ccccc21,-6%,4%,-2%,-6%,-19%
CC1(C)CC[C@]2(C(=O)O[C@@H]3O[C@H](CO)[C@@H](O)[C@H](O)[C@H]3O)CC[C@]3(C)C(=CCC4[C@@]5(C)CC[C@H](O[C@@H]6O[C@H](C(=O)O)[C@@H](O[C@H]7OC[C@@H](O)[C@@H](O)[C@@H]7O)[C@H](O)[C@H]6O)C(C)(C)C5CC[C@]43C)[C@@H]2C1 (stereo not given in full),-3%,0%,-2%,9%,14%
O=C(c1cc(COc2ccc3ncccc3c2)on1)N1CCCC(O)C1 (stereo not given),-13%,3%,-7%,u,u
COc1ccc(CCNC(=O)c2cc(=O)c3ccc(C)cc3o2)cc1OC,0%,0%,-2%,16µM*,u
O=C1C(Cl)=C(Nc2cccc(O)c2)C(=O)N1Cc1ccccc1,2%,u,2%,-8%,1%
CC(C)(C)c1nnc(N/N=C/c2ccccc2)n(N)c1=O,7%,0%,9%,-12%,1%
COc1ccc(OCC(=O)N2CCC(c3nc4ccccc4s3)CC2)cc1,24%,5%,1%,x,-28%
O=C(Nc1cccc2ccccc12)c1ccc([N+](=O)[O-])s1,-3%,u,1%,16µM*,-19%
CCc1nc(N)c(C#N)c(-c2ccco2)c1C,2%,2.5µM*,-2%,13%,-10%
O=C(c1ccc2ncsc2c1)N1CCN(c2nc3ccccc3s2)CC1,4%,2%,-19%,u,18µM*

# Screens deposited in PubChem BioAssay by National Center for Advancing Translational Sciences (NCATS).
